DUX4 txn inh = inhibitors of DUX4-driven ZSCAN4 reporter expression, primary screen, 293T cells, Gaussia and Italica luciferase | 293T-iDUX4 ZSCAN4-Gaussia luciferase reporter, 24 h; hits give low values | activity change, negative = inhibition, % (concentration not given with the values) | 0.8% of 37,000 active;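 active = mean inhibition of at least 10% in the main channel, exceeding the control channel by a set limit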
Each line names hits and unclear results; the compound was inactive in the other large screens; ! = not confirmed by another sample. The sample as a whole holds a higher share of hits than the screen did.

O=C(Nc1ccc(Cl)cc1)N1C[C@H]2[C@@H](c3ccccc31)[C@@H](CO)N2C(=O)c1ccccn1	none
COc1cc(CN2CC3(CCN(C(=O)Nc4cccc(F)c4)CC3)c3c(n(C)c4cc(OC)ccc34)[C@H]2CO)cc(OC)c1	DUX4 txn inh -37
COc1cccc(CN2CCCCN3[C@H](CO)[C@@H](c4ccc(-c5cccnc5)cc4)[C@H]3C2)c1	none
CN(C)C(=O)c1ccc(-c2ccc(C3[C@@H]4CN(S(=O)(=O)c5ccccc5F)C[C@H]3N4)cc2)cc1 (some centres not stated)	none
CO[C@H](CN(C)S(=O)(=O)c1ccc(Cl)cc1)[C@@H](C)CN(C(=O)Nc1ccccc1F)[C@@H](C)CO	none
C[C@H](CO)N1C[C@H](C)[C@@H](CN(C)Cc2cccc(C(F)(F)F)c2)OCc2ccccc2-c2ccccc2C1=O	DUX4 txn inh -42
C[C@@H]1CN([C@@H](C)CO)C(=O)c2ccccc2-c2ccccc2CO[C@@H]1CN(C)Cc1ccc(F)cc1	none
Cc1cccc(S(=O)(=O)N2C[C@H]3[C@@H](c4ccccc42)[C@@H](CO)N3C(=O)C2CC2)c1	none
C[C@H]1CN([C@@H](C)CO)C(=O)c2c(c3ccccc3n2C)-c2ccccc2CO[C@@H]1CN(C)Cc1ccc(-c2ccccc2)cc1	DUX4 txn inh -41
CN1c2ccc(-c3cccc(F)c3)cc2[C@@H]2[C@@H](CCN2C(=O)C2CCC2)[C@@H]1CO	none
CC(C)C(=O)Nc1ccc2c(c1)C(=O)N(C)[C@@H]1CC[C@H](CC(=O)NC3CCCC3)O[C@@H]1CO2	none
COc1ccccc1CN1[C@@H]2CNC[C@H]1C2c1ccc(-c2ccncc2)cc1 (some centres not stated)	none
C[C@H](CO)N1C[C@H](C)[C@H](CN(C)Cc2ccc3c(c2)OCO3)OCc2ccccc2-c2ccccc2C1=O	none
Cc1ccccc1-c1ccc([C@@H]2[C@@H](CO)N3C(=O)CN(S(C)(=O)=O)C[C@@H]23)cc1	none
CN(C)C(=O)[C@H]1[C@H](CO)[C@H]2Cn3c(ccc(C4=CCCCC4)c3=O)[C@H]2N1Cc1ccc2c(c1)OCO2	none
COCC(=O)N1CC[C@H]2[C@H](CO)Nc3ccc(-c4ccc(C#N)cc4)cc3[C@H]21	none
O=C(c1cccc(F)c1)N1CCCCN2[C@H](CO)[C@@H](c3ccc(-c4ccccc4)cc3)[C@H]2C1	none
COc1ccc2c3c([nH]c2c1)[C@@H](CO)N(C(=O)Nc1ccc(F)cc1)CC31CCN(S(C)(=O)=O)CC1	none
COc1ccccc1C#Cc1ccc([C@@H]2[C@H]3CN(CCC(F)(F)F)CCCCN3[C@H]2CO)cc1	DUX4 txn inh -30
COc1ccc2c3c([nH]c2c1)[C@@H](CO)N(Cc1ccc(F)cc1)CC31CN(C)C1	none
CCCNC(=O)[C@@H]1N[C@@H]2c3ccc(-c4cccc(F)c4)c(=O)n3C[C@@H]2[C@H]1CO	none
O=C(Nc1ccccc1)[C@H]1[C@H](CO)[C@H]2Cn3c(cccc3=O)[C@H]2N1CC1CCOCC1	none
Cc1cccc(CN(C)C[C@@H]2OCc3cn(nn3)CCCC(=O)N([C@H](C)CO)C[C@H]2C)c1	none
C[C@H]1CN([C@@H](C)CO)C(=O)c2c(c3ccccc3n2C)-c2ccccc2CO[C@@H]1CN(C)Cc1ccncc1	none
CCCNC(=O)N1CC(=O)N2[C@H](C1)[C@@H](c1ccc(-c3cccc(C)c3)cc1)[C@@H]2CO	none
CCC(=O)N1C[C@H](C)[C@@H](OC)CN(C)C(=O)c2cc(NC(=O)NC3CCCC3)ccc2OC[C@@H]1C	none
COc1ccc2c3c([nH]c2c1)[C@H](CO)N(Cc1cccc(Cl)c1)CC31CCN(C(C)=O)CC1	DUX4 txn inh -67
C[C@@H]1CN([C@H](C)CO)C(=O)c2c(c3ccccc3n2C)-c2ccccc2CO[C@H]1CN(C)S(=O)(=O)c1cccc(C#N)c1	none
C[C@@H]1CN([C@H](C)CO)C(=O)c2c(c3ccccc3n2C)-c2ccccc2CO[C@H]1CN(C)S(C)(=O)=O	none
CN(C)CC(=O)N1[C@@H]2c3cccc(=O)n3C[C@@H]2[C@@H](CO)[C@@H]1C(=O)NCc1ccccc1F	none
CC=Cc1ccc2n(c1=O)C[C@@H]1[C@@H](CO)[C@H](C(=O)NCCC)N(Cc3cccnc3)[C@H]21 (mixture of isomers)	none
CC(=O)N(C)C[C@@H]1OCc2ccccc2-c2c(n(C)c3ccccc23)C(=O)N([C@H](C)CO)C[C@@H]1C	none
O=C(c1ccccc1F)N1CC[C@H]2[C@H](CO)Nc3ccc(C#Cc4ccc(F)cc4)cc3[C@H]21	none
COc1cccc(CN2CCCCN3[C@H](CO)[C@H](c4ccc(-c5cccc(C#N)c5)cc4)[C@@H]3C2)c1	none
Cc1ccc(-c2ccccc2[C@H]2[C@@H](C#N)N(C(=O)NC3CCCC3)[C@H]2CO)cc1	none
O=C(Cc1ccccc1)N1CC[C@@H]2[C@@H](CO)Nc3ccc(-c4cccc(F)c4)cc3[C@@H]21	none
COCC(=O)Nc1ccc2c(c1)C(=O)N(C)[C@H]1CC[C@H](CC(=O)NCc3ccccc3Cl)O[C@@H]1CO2	none
COCC(=O)N1CC[C@@H]2[C@@H](CO)Nc3ccc(C#Cc4ccc(F)cc4)cc3[C@@H]21	none
O=C(C[C@H]1CC[C@H]2[C@@H](COC[C@H](O)CN2C(=O)Nc2ccccc2)O1)NCCCN1CCOCC1	none
C[C@@H]1CN([C@H](C)CO)C(=O)c2ccccc2-c2ccccc2CO[C@@H]1CN(C)Cc1ccc(C(F)(F)F)cc1	DUX4 txn inh -25
CCC(=O)N1CCC2(CC1)CN[C@@H](CO)c1c2c2ccc(OC)cc2n1C	none
Cc1cc(C(=O)Nc2ccc3c(c2)C(=O)N(C)[C@@H]2CC[C@@H](CC(=O)N[C@@H](C)c4ccccc4)O[C@@H]2CO3)no1	none
C[C@H]1CN([C@@H](C)CO)C(=O)c2c(c3ccccc3n2C)-c2ccccc2CO[C@@H]1CN(C)Cc1ccc(Cl)c(Cl)c1	DUX4 txn inh -49
COc1ccc2c3c([nH]c2c1)[C@H](CO)N(C(=O)CC1CC1)CC31CCN(C(=O)CC2CC2)CC1	none
N#Cc1cccc(-c2ccc(C3[C@H]4CNC[C@@H]3N4Cc3cccc(-c4ccncc4)c3)cc2)c1 (some centres not stated)	none
CN(C)CCCNC(=O)C[C@@H]1CC[C@H]2[C@H](COc3ccc(NC(=O)NC4CCCC4)cc3C(=O)N2C)O1	none
CCCNC(=O)N1CC2(C1)CN(Cc1ccc(F)cc1)[C@@H](CO)c1[nH]c3cc(OC)ccc3c12	none
CC1C=NC(S(=O)(=O)N2CC[C@@H]3[C@H]2c2cc(-c4ccccc4)ccc2N(C)[C@H]3CO)=N1 (some centres not stated)	none
C[C@H](NC(=O)[C@@H]1[C@@H](CO)[C@@H]2Cn3c(cccc3=O)[C@H]1N2Cc1ccccc1)c1ccccc1	none
COc1ccc(C#Cc2ccc([C@@H]3[C@@H](CO)N4CCCCN(Cc5ccccc5F)C[C@@H]34)cc2)cc1	DUX4 txn inh -29.9
O=C(Cc1ccccc1)N1CC[C@@H]2[C@H]1c1cc(-c3ccc(F)cc3)ccc1N[C@@H]2CO	DUX4 txn inh -23.5
